Results published in ChEMBL document CHEMBL5308504, “Tm Shift (DSF) assay results for EUbOPEN Chemogenomics Library” (2023).
Values joined by “and” are separate entries in the source; they are usually repeats but may differ in a detail not shown here. Equal entries are not always repeated.

Columns and labels:
[1] = target: Bromodomain-containing protein 4 (Homo sapiens) (UniProt O60885); details: Compound concentration 20.0 uM, Protein concentration 2.0 uM, Result type QC Liability
[2] = target: T1, Transcription intermediary factor 1-alpha (Homo sapiens) (UniProt O15164); details: Compound concentration 20.0 uM, Protein concentration 2.0 uM, Result type QC Liability
T1 sequence (whole entry): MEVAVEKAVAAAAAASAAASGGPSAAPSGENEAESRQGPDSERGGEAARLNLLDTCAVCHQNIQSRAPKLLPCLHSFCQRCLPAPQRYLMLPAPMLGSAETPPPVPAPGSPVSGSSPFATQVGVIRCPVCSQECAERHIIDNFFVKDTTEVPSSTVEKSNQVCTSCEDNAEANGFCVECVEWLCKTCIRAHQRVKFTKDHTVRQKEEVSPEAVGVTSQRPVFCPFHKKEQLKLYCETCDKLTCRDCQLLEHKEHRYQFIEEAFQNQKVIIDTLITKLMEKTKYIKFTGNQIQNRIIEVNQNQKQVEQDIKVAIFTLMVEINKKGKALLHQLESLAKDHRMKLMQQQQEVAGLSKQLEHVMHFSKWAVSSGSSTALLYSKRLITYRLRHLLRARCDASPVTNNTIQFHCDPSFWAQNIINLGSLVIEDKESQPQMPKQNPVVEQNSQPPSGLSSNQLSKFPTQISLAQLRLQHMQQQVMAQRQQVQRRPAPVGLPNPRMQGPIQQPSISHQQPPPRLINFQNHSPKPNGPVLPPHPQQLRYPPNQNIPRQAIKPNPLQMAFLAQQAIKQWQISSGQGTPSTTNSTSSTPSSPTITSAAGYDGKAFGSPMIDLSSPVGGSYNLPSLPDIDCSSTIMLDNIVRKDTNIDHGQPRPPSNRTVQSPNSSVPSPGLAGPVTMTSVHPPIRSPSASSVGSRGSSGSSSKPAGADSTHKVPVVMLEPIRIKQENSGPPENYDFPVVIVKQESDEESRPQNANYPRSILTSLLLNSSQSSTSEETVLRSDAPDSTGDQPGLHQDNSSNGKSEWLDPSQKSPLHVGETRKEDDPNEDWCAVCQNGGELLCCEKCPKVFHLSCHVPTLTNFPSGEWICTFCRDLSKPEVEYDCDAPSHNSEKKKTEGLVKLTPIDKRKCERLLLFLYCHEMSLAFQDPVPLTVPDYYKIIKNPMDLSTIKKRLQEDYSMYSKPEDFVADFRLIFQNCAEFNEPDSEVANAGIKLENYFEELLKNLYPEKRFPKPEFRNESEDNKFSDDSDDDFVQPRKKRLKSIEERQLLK

| SMILES | ΔTm [1] | ΔTm [2] |
| --- | --- | --- |
| CN[C@@H](C)C(=O)N[C@H](C(=O)N1CCC[C@H]1C(=O)N[C@@H]1CCCc2ccccc21)C1CCCCC1 | -2.83 °C | -1.41 °C |
| CCCN1CCC(C#N)(NC(=O)[C@H](CC(C)(C)C)NC(=O)N2CCOCC2)CC1 | -0.48 °C | 0.46 °C |
| COc1nc2ccc([C@@](O)(c3ccccc3)C3CCN(C(C)=O)CC3)cc2c(Cl)c1Cc1ccc(-n2cccn2)cc1 | -3.41 °C | -0.87 °C |
| CC(C=CC1=C(C)CCCC1(C)C)=CC=CC(C)=CC(=O)O | -5.12 °C | -4.24 °C |
| CCC(=O)N[C@H]1CC[C@@H](C(=O)N(C)c2ccc(-c3nc4ccccc4o3)cc2)C1 | 0.09 °C | 0.23 °C |
| COc1cc(C(=O)O)ncc1C#Cc1ccccc1NS(=O)(=O)c1cccc2c(N(C)C)ccnc12 | 0.26 °C | -2.33 °C |
| COc1cc(C(=O)NC2CCN(C)CC2)ccc1Nc1ncc2c(n1)N(C1CCCC1)CC(F)(F)C(=O)N2C | 7.37 °C | -2.21 °C |
| CC[C@@H](CO)Nc1nc(Nc2cccc(NC(=O)C(C)(C)C)c2)ncc1F | -2.22 °C | 0.33 °C |
| CC(C)(C)c1cnc(CSc2cnc(NC(=O)C3CCNCC3)s2)o1 | 0.24 °C | -1.61 °C |
| Cc1cc(CN)cc(C)c1-c1ncn(C)c1-c1ccnc2cc(F)ccc12 | -0.64 °C | 0.17 °C |
| CC(C)S(=O)(=O)c1ccccc1Nc1nc(N[C@@H]2CCCN(CCCCCCCNC(=O)COc3cccc4c3C(=O)N(C3CCC(=O)N(C)C3=O)C4=O)C2)ncc1Cl (stereo not given in full) | -2.43 °C | -1.22 °C |
| COc1cc(-c2nn([C@H]3CC[C@H](N4CCN(C(C)=O)CC4)CC3)c3ncnc(N)c23)ccc1NC(=O)c1cc2ccccc2n1C | 0.13 °C | -0.55 °C |
| COc1ncc(-c2cc(-c3ncc(CN4C[C@@H](C)O[C@@H](C)C4)o3)c3cn[nH]c3c2)cc1NS(C)(=O)=O | 0.37 °C | -1.87 °C |
| CN(C)C(=O)c1cc2cnc(Nc3ccc(N4CCN(CCCCNC(=O)COc5cccc6c5C(=O)N(C5CCC(=O)NC5=O)C6=O)CC4)cn3)nc2n1C1CCCC1 (stereo not given) | -0.39 °C | -1.79 °C |
| Cn1c(C2(NC(=O)c3ccc4c(C5CCCC5)c(-c5ncc(Br)cn5)n(C)c4c3)CCC2)nc2ccc(/C=C/C(=O)O)cc21 | 0 °C and -4.93 °C | 0.68 °C and -0.65 °C |
| CNc1ncc2cc(-c3ccc(-c4ncccc4F)cc3Cl)c(=O)n(C[C@H]3OC[C@H](N)CO3)c2n1 | -2.59 °C | -3.59 °C |
| CN(C)C(=O)Cn1cc(-c2nc([C@@](C)(c3ccc(-c4cnc(N)nc4)cc3)C3CC3)no2)cn1 | -1.9 °C | 0.31 °C |
| CC(C)Nc1ncnc2cc(OCc3cccc([S@@](C)(=N)=O)c3)c(Br)cc12 | 0.34 °C | 0.14 °C |

| SMILES | ΔTm [1] | ΔTm [2] |
| --- | --- | --- |
| O=C(O)C[C@H]1CC[C@H](c2ccc(NC(=O)c3nnc(Nc4ccc(F)c(F)c4)o3)cc2)CC1 | -0.2 °C | 0.52 °C |
| Fc1ccc(-c2c3cccc(C(F)(F)F)c3nn2Cc2ccc(F)cc2Cl)cc1 | -3.53 °C | -1.16 °C |
| Cn1nc(-c2ccc(C(N)=O)cc2)c2ccccc2c1=O | 0.79 °C | 0.31 °C |
| FC(F)c1cncc(-c2ccc3ncc4nnc(C5=CCCOCC5)n4c3c2)c1 | -0.98 °C | 0.23 °C |
| C[C@]12CC[C@@H]3c4ccc(O)cc4CC[C@H]3[C@@H]1C[C@H]1OC(=O)C[C@]12O | -11.6 °C | 0.49 °C |
| O=C(O)c1cc2cc(Cc3cccnc3)ccc2o1 | -1.5 °C | -0.74 °C |
| Clc1cccc(Nc2nccc(NCCCN3CCOCC3)n2)c1 | -3.15 °C | -3.59 °C |
| C[C@H](CCOc1cccc(CC(=O)O)c1)N(Cc1cccc(C(F)(F)F)c1Cl)CC(c1ccccc1)c1ccccc1 | -6.66 °C | -0.56 °C |
| O=C1Nc2ccc(C(=O)c3ccco3)cc2C1=Cc1cc(Cl)c(O)c(Cl)c1 | 0.79 °C | -3.45 °C |
| COc1cc(F)ccc1-c1ncnc(Nc2cccc(C[S@](C)(=N)=O)c2)n1 | 0.48 °C | -1.99 °C |
| COc1cc(-c2cc3ncccc3c(OC[C@H]3CNC(=O)C3)n2)cc(OC)c1OC1CCOCC1 | -1.76 °C | -2.27 °C |
| CCCN1C(=O)c2ccc(Cl)cc2Nc2ncccc21 | 0.34 °C | 0.51 °C |
| O=C(O)c1ccc(CN2C[C@@H]3C[C@H]2CN3Cc2ccc(Oc3ccc(-c4ncco4)cc3)cc2)cc1 | -2.1 °C | -1.06 °C |
| C[C@H](NC(=O)c1cc(Cl)ccc1Oc1ccc(F)cc1)c1ccc(C(=O)O)cc1 | -0.23 °C | -0.34 °C |
| COCCN1CCN(CCn2ccc(Nc3ncc4c(n3)-c3c(nn(C)c3-c3ccccc3)C[C@H]4C)n2)CC1 | -1.68 °C | -2.88 °C |
| CCS(=O)(=O)Nc1cccc(Oc2cc(F)cc(Nc3ccc(I)cc3F)c2NS(=O)(=O)C2CC2)c1 | -2.86 °C | 3.45 °C |
| CC1(C)CCN(C(=O)C2CN(c3c4c(nc5ccnn35)CCNCC4)C2)C1 | -0.32 °C | 0.23 °C |
